In the supplement of paper PMC12350171:
Structures can show the parent of a compound that is named as a salt. A number with no mark means an inactive call.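 How the source made its calls: active = AUC significantly below DMSO controls by Student t-fit with adjusted P under 0.01; inactive = not significantly reduced.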

These compounds were tested on Haemophilus parainfluenzae (assay: growth AUC normalised to DMSO control (fraction of control); higher = less growth inhibition, active = hit call of the paper). Conditions: 20 µM.
Method in brief: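 Pathogens were passaged twice under anaerobic conditions, then inoculated into pre-reduced mGAM plates at a starting OD578 of 0.01, with compound at 20 μM and 1% DMSO, and sealed with breathable membranes. For Haemophilus parainfluenzae, the medium was supplemented with hemin and NAD. OD578 was read every hour for 24 h in three biological replicates. Growth-curve AUC was calculated by the trapezoidal rule up to the exponential-to-stationary transition and normalised to DMSO controls on the same plate.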

| SMILES | growth AUC normalised to DMSO control |
| --- | --- |
| Cc1cc(C2CCCCC2)n(O)c(=O)c1 [Ciclopirox ethanolamine] | 0.905 |
| Cc1cc(NS(=O)(=O)c2ccc(N)cc2)no1 [Sulfamethoxazole] | 1.01 |
| Oc1c(I)cc(Cl)c2cccnc12 [Clioquinol] | 1.03 |
| Cc1ncc([N+](=O)[O-])n1CCO [Metronidazole] | 0.906 |
| CC(Oc1c(Cl)cccc1Cl)C1=NCCN1 (configuration not stated) [Lofexidine] | 0.993 |
| CN1CCc2c(c3ccccc3n2Cc2ccccc2)C1 [Mebhydroline 1,5-naphtalenedisulfonate] | 0.932 |
| O=C(O)c1ccccc1OP(=O)(O)O [Fosfosal] | 0.998 |
| CCN1CCCC1CNC(=O)c1cc(S(=O)(=O)CC)c(N)cc1OC (configuration not stated) [Amisulpride] | 0.997 |
| O=C(c1ccc(F)cc1)C1CCN(CCn2c(=O)[nH]c3ccccc3c2=O)CC1 [Ketanserin tartrate hydrate] | 0.928 |
| CC[N+](C)(C)c1cccc(O)c1 [Edrophonium chloride] | 0.936 |
| N=C(NCCCCCCNC(=N)NC(=N)Nc1ccc(Cl)cc1)NC(=N)Nc1ccc(Cl)cc1 [Chlorhexidine] | 0.139 (active) |
| Cc1cccc(C)c1NC(=O)C1CCCCN1C (configuration not stated) [Mepivacaine hydrochloride] | 1.07 |
| CN(C)c1nc(N(C)C)nc(N(C)C)n1 [Altretamine] | 1.05 |
| Cc1cc(C(C)(C)C)cc(C)c1CC1=NCCN1 [Xylometazoline hydrochloride] | 0.996 |
| CC(=O)OCC(=O)[C@@]1(O)CC[C@H]2[C@@H]3CCC4=CC(=O)CC[C@]4(C)[C@@]3(F)[C@@H](O)C[C@@]21C [Fludrocortisone acetate] | 1.02 |
| CCN1CCCC(OC(=O)C(c2ccccc2)c2ccccc2)C1 (configuration not stated) [Piperidolate hydrochloride] | 1.05 |
| Cc1cc(C(C)(C)C)c(O)c(C)c1CC1=NCCN1 [Oxymetazoline hydrochloride] | 0.991 |
| Clc1ccc2c(c1)C(N1CCNCC1)=Nc1ccccc1O2 [Amoxapine] | 0.963 |
| COc1ccc2cc([C@@H](C)C(=O)O)ccc2c1 [(R) Naproxen sodium salt] | 1.1 |
| CC(C)OC(=O)C(C)(C)Oc1ccc(C(=O)c2ccc(Cl)cc2)cc1 [Fenofibrate] | 0.961 |
| Clc1ccc(Cn2c(CN3CCCC3)nc3ccccc32)cc1 [Clemizole hydrochloride] | 0.982 |
| COC(=O)[C@H]1[C@H]2C[C@@H]3c4[nH]c5cc(OC)ccc5c4CCN3C[C@H]2C[C@@H](OC(=O)c2cc(OC)c(OC)c(OC)c2)[C@@H]1OC [Reserpine] | 1.07 |
| CCCCCCC[N+](CC)(CC)CCCCc1ccc(Cl)cc1 [Clofilium tosylate] | 1.01 |
| CNCC(O)c1ccc(OC(=O)C(C)(C)C)c(OC(=O)C(C)(C)C)c1 (configuration not stated) [Dipivefrin hydrochloride] | 0.986 |
| CC(C)(C)NCC(O)COc1cccc2c1CCC(=O)N2 (configuration not stated) [Carteolol hydrochloride] | 0.985 |
| Cc1[nH]c(=O)c(C#N)cc1-c1ccncc1 [Milrinone] | 0.987 |
| O=C(O)CCC(=O)c1ccc(-c2ccccc2)cc1 [Fenbufen] | 0.905 |
